Screening results from PubChem BioAssay.
BoNT F protease = blocks Botulinum neurotoxin F light chain protease; Multiplex microsphere protease cleavage assay, flow cytometry; AID 588497; 0.22% of 360,000 active; inhibition, % at 10 µM; in the data active = inhibition above about 35%, passing the limit was not always enough; inconclusive = no clear call, values can overlap the other calls; also: plate controls were buffer without enzyme for full effect and enzyme alone for no effect
BoNT-A LC inh2 = blocks Botulinum neurotoxin A light chain protease. multiplex microsphere protease substrate cleavage, flow cytometry. inhibition, % at 10 µM. 0.17% of 360,000 active. AID 588499; also: plate controls were buffer without enzyme for full effect and enzyme alone for no effect
Anthrax LF prot = inhibitors of Bacillus anthracis lethal factor protease; inhibition, % at 10 µM; AID 588501; 0.12% of 360,000 active; multiplex microsphere protease cleavage assay, LF; also: plate controls were buffer without enzyme for full effect and enzyme alone for no effect
Target sequence (P15917 whole entry, looked up): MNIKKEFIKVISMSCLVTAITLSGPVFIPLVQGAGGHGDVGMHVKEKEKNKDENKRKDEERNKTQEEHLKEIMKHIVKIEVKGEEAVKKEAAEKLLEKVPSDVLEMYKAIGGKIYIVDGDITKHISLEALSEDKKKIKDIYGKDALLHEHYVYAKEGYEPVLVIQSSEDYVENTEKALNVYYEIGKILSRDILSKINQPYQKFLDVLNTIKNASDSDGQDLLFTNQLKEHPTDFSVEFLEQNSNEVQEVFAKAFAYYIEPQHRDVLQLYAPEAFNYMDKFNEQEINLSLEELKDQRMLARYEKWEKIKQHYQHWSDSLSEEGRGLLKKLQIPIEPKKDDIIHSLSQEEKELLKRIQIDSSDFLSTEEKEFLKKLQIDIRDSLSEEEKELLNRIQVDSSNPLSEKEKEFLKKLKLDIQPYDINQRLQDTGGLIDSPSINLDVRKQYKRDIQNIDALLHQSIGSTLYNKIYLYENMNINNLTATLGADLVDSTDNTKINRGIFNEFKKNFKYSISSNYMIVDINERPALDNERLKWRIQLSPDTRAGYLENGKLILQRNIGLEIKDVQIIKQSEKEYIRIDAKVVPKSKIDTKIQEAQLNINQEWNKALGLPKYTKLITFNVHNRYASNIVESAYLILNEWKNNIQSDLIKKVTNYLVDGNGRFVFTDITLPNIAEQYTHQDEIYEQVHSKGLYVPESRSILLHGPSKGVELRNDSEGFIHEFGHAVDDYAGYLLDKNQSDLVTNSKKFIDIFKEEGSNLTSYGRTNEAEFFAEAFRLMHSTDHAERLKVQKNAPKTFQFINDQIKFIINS
Bead autofluor = flagged as autofluorescent in microsphere protease counterscreen; compound autofluorescence counterscreen, microsphere flow cytometry; stronger effect = higher value; fluorescence intensity (concentration not given with the values); 3.1% of 360,000 active; AID 624483; in the data active = fluorescence intensity above about 16000; inconclusive = no clear call, values can overlap the other calls
* = called active by the depositor; u = inconclusive. Only some compounds are listed: those with a hit (about 3.5% of all), similar ones and a draw of the others. Rule as the data show it, unless noted: active = inhibition above about 30%; inconclusive = no clear call, values can overlap the other calls; inactive = below that.

SMILES	BoNT F protease	BoNT-A LC inh2	Anthrax LF prot	Bead autofluor
CCOC(=O)C1=C(C)Nc2ccccc2N=C1N	0	0	-2	3870
Cc1nn(C)c(C)c1/C=C/C(=O)c1ccccc1	-8	-6	-4	24377*
COc1ccc(N2CCN(Cc3nc4c(c(=O)n(C)c(=O)n4C)n3CC(C)=O)CC2)cc1	-2	-2	-2	20509*
O=C(Nc1ccccn1)c1ccc(Br)c(S(=O)(=O)N2CCCCC2)c1	10	1	-1	8738
CS(=O)(=O)N(CC(=O)N1CCN(c2ccccc2F)CC1)C1CCCCC1	-7	-1	-1	11157
O=C(NCCCN1CCCC1)c1[nH]c(C(F)(F)F)nc1-c1ccccc1	4	-1	-9	4355
c1ccc(-c2csc(-n3cnnn3)n2)cc1	5	2	0	21991*
COc1ccc(S(=O)(=O)Nc2ccc(NC(C)=O)cc2)cc1[N+](=O)[O-]	-1	0	-1	4627
CC(=O)c1cccc(NC(=O)N2CCC(NC(=O)C3CCCCC3)CC2)c1	-1	0	2	5601
COc1ccc(N2CC(C(=O)NC3CCSC3=O)CC2=O)cc1 (stereo not drawn)	15	1	-3	3762
C#CCNC(=O)C1=C[C@H](c2ccc(C(F)(F)F)cc2)C[C@H](OCc2ccc(CO)cc2)O1	1	0	-7	3012
CN(C)CCCN(C(=O)c1ccc([N+](=O)[O-])o1)c1nc2cc3c(cc2s1)OCO3	1	0	-2	4384
N#CC1=C(N)c2ccccc2CC12CCCCC2	-2	0	-5	9833
Cn1c(=O)c2c(nc(Br)n2Cc2ccc3ccccc3c2)n(C)c1=O	5	u	-2	20690*
N[C@@H](Cc1c[nH]c2ccccc12)c1nnc(SCc2ccc(F)cc2)o1	-4	u	-3	24676*
CC(=O)OCc1c(C(F)(F)F)nn(C)c1Oc1cccc(C(F)(F)F)c1	1	0	-1	16385*
COc1ccc(CNC(=O)Cn2cnc3c(=O)n(C)c(=O)n(C)c32)cc1	-4	-3	0	21079*
CCC(C)NC(=O)CSc1nc2c(sc(=S)n2Cc2ccco2)c(=O)n1-c1ccccc1 (stereo not drawn)	4	0	2	5479
CN(Cc1ccccc1F)C(=O)CN1C(=O)NC2(CCc3ccccc32)C1=O (stereo not drawn)	-16	-6	-6	u
CCOc1ccc(NC(=O)C2CC(=O)N3CCCN=C3S2)cc1 (stereo not drawn)	4	1	5	3965
COc1cc2c(cc1OC)C1CCc3cc4c(cc3C1N=C2)OCO4 (stereo not drawn)	2	0	-1	3638
CC(=O)Nc1nonc1-c1ccccc1	-3	u	0	20934*
CCCc1cc(C(=O)NNC(=S)NCc2ccccc2)cs1	0	2	-6	22370*
CCN(CC)c1ccc(C(=O)NNC(=O)C2CCN(c3ncnc4sc(C)c(C)c34)CC2)cc1	-6	0	-2	3093
O=C(CSc1nnc(-c2cccnc2)n1Cc1ccco1)Nc1cccc(O)c1	-4	-1	-1	4548
SMILES	BoNT F protease	BoNT-A LC inh2	Anthrax LF prot	Bead autofluor
Cc1ccccc1NC(=O)c1cccc(S(C)(=O)=O)c1	3	-1	-2	4707
CCOC(=O)c1c(N)sc2c(O)c(Br)ccc12	-2	0	-2	20732*
CCCCOc1ccc(-c2nc(SCC(N)=O)n[nH]2)cc1	-1	0	-4	20074*
CCOc1ccc(NC(=O)c2nnn(CC(=O)Nc3ccccc3OC)c2N)cc1	36*	1	0	4588
C=C(C)CSc1nnc([C@@H](N)Cc2c[nH]c3ccccc23)o1	-6	u	-2	19997*
CCOc1cc2sc(N3CCC(C(=O)NCCCN4CCCC4=O)CC3)nc2cc1Br	1	0	-2	4162
Cc1ccc(-n2[nH]c(C)c(/C=N/Nc3ccc([N+](=O)[O-])cc3[N+](=O)[O-])c2=O)cc1	-2	1	-2	2359
Cc1ccc2c(c1)N(Cc1ccccc1)C(=O)C(C)O2 (stereo not drawn)	-2	0	-6	3856
Cc1nn(C)c(C)c1/C=N/NC(=O)C(C)(C)Oc1ccc(Cl)cc1	-2	u	-5	24501*
CCOC(=O)c1ccc(Oc2nc(NC)nc(SC)n2)cc1	-11	-1	-1	9020
Cc1ccc(-n2ncc(C(=O)NCc3ccc4c(c3)OCO4)c2NC(=O)c2ccco2)cc1C	2	u	-4	21894*
O=C(NCC(c1ccco1)N1CCCC1)c1cc2ccccc2s1 (stereo not drawn)	29	-4	6	16777*
Cc1ccc(NC(=O)c2oc3ccccc3c2NC(=O)c2ccc3c(c2)OCO3)cc1	4	5	0	20506*
O=C(O)C1C(c2ccccc2)C(C(=O)OCCCO)C1c1ccccc1 (stereo not drawn)	-2	0	-2	22890*
Cc1ccccc1Cn1nnc(-c2ccc3c(c2)OCO3)n1	-10	0	-8	2460
O=C(CN1CCN(S(=O)(=O)N2CCCCC2)CC1)Nc1cc(Cl)ccc1Cl	-15	-3	0	3209
O=C(O)c1cccc(Nc2nc(N3CCOCC3)nc(N3CCOCC3)n2)c1	-9	-6	0	22856*
CCOc1ccc(CCNC(=O)COC(=O)c2cccc(N(C)C)c2)cc1OCC	3	2	1	4716
Cc1cccc(-n2c(CCn3nc(C)c([N+](=O)[O-])c3C)n[nH]c2=S)c1	0	-1	-3	16467*
CC1Sc2ccc(S(=O)(=O)CCC(=O)Nc3ccc(C(C)C)cc3)cc2NC1=O (stereo not drawn)	-1	-3	-3	4507
CC1CCCCN1C(=O)Cn1c(=O)n(CCC(=O)NCc2ccco2)c(=O)c2sccc21 (stereo not drawn)	4	2	-1	19227*
Cc1c2c(nc3c(C(=O)NC4CCCC4)cnn13)CCCC2	-4	-2	-5	16888*
COc1cccc(Oc2ccc(C(F)(F)F)cc2NC(=O)CN2C(=O)NC3(CCCC3)C2=O)c1	6	1	-2	7978
C=C(C)Cn1c(=O)c2c(nc3n2CCN3c2cccc(Cl)c2C)n(C)c1=O	4	-1	-1	3802
O=C(Nc1ccc(F)cc1F)c1ccc(-n2cccn2)nc1	-5	0	-2	4024
SMILES	BoNT F protease	BoNT-A LC inh2	Anthrax LF prot	Bead autofluor
Cc1ccc(-c2nnn(CC(=O)N(Cc3ccco3)C(C(=O)NC(C)(C)C)c3cccs3)n2)o1 (stereo not drawn)	4	1	1	22756*
Cc1ccccc1CN1CCN(CC(=O)NCc2ccccc2)C1=O	-2	-3	-1	20841*
Cc1cccc(C)c1NC(=O)Cn1c(=O)n(CCC(=O)NCc2ccco2)c(=O)c2sccc21	-4	-2	-3	20666*
Cc1cccc(C=Nc2ccccc2C(N)=O)c1	-5	-4	-6	24521*
O=C(Nc1cccc(F)c1)C1CCN(c2nnnn2-c2ccccc2)CC1	3	1	-4	15912
Cc1cc(NC(=O)c2noc3c2CCCC3)no1	1	2	4	21619*
CCc1c(C(=O)Nc2ncn(Cc3cccc(C)c3)n2)csc1C	0	u	-6	16518*
